Bioassay records: PubChem BioAssay, several laboratories
M1 agonist: agonists of M1 muscarinic receptor | B-score at 10 µM | hit rate 3% among 64,000 | CHO-M1 cells, Fluo-4 calcium fluorescence, agonist mode; stronger effect = higher value | AID 626;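 active means fluorescence rise, raw or as B-score row- and column-corrected plate score, outside the 99.7% band of its plate's samples, either direction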
Cav32 inh: blocks human Cav3.2 T-type calcium channel | O95180 | Cav3.2-expressing cells, Fluo-4 calcium fluorescence FDSS; stronger effect = lower value | B-score at 10 µM | hit rate 4% among 100,000 | AID 449739;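 active means single-dose well whose peak fluorescence ratio is a statistical outlier from its plate by either plate-standardised score or position-corrected B-score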
Target sequence (O95180 whole entry, looked up): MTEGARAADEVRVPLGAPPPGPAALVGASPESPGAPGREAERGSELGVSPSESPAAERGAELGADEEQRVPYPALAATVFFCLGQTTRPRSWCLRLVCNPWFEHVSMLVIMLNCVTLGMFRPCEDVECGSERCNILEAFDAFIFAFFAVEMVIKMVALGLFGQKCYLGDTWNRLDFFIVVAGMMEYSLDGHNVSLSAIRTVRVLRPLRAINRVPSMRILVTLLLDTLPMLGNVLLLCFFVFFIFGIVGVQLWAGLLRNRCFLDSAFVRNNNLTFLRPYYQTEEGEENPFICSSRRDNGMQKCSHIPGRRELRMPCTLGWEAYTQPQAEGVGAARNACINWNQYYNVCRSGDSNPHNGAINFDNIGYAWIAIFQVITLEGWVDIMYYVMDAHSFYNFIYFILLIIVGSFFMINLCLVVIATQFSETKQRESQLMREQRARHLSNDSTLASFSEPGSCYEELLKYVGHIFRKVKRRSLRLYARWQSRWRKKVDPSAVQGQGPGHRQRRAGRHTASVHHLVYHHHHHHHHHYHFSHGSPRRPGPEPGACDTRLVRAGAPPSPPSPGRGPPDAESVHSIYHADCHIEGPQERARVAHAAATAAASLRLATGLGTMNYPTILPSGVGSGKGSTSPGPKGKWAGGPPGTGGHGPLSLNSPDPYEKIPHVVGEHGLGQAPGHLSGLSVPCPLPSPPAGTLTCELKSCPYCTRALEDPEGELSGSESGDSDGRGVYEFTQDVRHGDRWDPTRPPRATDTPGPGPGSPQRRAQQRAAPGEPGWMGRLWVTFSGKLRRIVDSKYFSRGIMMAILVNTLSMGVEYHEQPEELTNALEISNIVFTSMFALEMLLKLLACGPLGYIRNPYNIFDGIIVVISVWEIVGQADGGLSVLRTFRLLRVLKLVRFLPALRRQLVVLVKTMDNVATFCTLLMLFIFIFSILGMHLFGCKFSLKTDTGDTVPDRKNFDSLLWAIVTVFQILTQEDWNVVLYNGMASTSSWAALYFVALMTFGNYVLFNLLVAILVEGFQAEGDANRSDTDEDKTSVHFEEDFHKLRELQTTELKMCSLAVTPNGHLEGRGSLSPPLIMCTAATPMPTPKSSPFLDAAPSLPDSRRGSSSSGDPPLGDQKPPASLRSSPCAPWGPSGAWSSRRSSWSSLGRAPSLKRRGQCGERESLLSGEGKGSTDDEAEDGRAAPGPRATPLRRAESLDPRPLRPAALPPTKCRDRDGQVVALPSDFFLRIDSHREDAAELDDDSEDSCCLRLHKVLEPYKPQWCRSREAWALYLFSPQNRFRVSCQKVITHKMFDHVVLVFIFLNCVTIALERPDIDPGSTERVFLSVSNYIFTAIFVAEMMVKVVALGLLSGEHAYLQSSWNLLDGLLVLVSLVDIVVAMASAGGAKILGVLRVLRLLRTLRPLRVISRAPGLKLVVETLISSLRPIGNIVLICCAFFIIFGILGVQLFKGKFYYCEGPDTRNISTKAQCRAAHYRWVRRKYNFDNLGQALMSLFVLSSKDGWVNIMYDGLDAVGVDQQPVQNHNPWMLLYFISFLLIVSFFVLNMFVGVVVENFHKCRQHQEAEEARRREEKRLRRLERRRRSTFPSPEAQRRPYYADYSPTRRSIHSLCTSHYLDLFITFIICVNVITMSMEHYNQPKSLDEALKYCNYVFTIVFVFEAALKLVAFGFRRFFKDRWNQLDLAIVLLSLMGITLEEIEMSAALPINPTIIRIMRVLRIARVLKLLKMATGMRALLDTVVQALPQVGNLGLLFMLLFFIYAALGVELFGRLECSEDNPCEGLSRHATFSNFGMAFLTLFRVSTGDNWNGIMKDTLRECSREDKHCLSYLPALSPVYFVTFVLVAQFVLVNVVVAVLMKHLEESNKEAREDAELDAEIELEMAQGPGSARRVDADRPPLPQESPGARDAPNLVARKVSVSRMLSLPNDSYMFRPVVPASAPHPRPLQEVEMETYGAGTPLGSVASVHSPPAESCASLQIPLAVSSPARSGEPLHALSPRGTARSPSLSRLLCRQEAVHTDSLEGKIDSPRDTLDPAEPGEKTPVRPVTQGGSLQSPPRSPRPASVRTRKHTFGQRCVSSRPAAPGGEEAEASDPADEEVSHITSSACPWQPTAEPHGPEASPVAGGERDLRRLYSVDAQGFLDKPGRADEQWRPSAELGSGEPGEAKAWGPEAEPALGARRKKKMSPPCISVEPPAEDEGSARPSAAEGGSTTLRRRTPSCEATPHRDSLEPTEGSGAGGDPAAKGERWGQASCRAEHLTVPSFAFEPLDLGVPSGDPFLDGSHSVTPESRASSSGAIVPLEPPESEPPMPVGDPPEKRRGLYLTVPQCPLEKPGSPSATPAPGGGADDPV
Her2 expr inh: lowers expression of human Her2 kinase; HER2 level % of control, % at 10 µM; P04626; SKBR-3 HER2 protein level, AlphaScreen, 18-24 h; stronger effect = lower value; hit rate 0.69% among 65,000;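 active means HER2 level under 5% of the carrier-only control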
PLAP act: activates human placental alkaline phosphatase; hit rate 1.2% among 96,000; P05187; purified PLAP enzyme, luminescent substrate read-out; stronger effect = higher value; activation fold at 20 µM; in the data active means activation fold above about 2
M1 antag: blocks the rat M1 muscarinic receptor response to acetylcholine. hit rate 3.4% among 64,000. CHO-M1 cells, Fluo-4 calcium, ACh EC80 antagonist mode; stronger effect = lower value. B-score at 10 µM;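 active means calcium fluorescence response, raw or row-and-column corrected B-score, differing from the plate sample mean either way at a set confidence level, mostly lower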
M1 antag conf: confirmation of rat M1 muscarinic receptor antagonists; shares compounds with M1 antag; CHO-M1 cells, Fluo-4 calcium, ACh EC80 antagonism; stronger effect = lower value; calcium response (max-min fluorescence) at 10 µM; hit rate 43% among 1,700; AID 677;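 active means calcium response below the same-plate mean of wells given acetylcholine alone at its 80%-effect dose, minus 3 SD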
mGluR4 antag: mGluR4 (human) activity, M1 antagonist secondary assay. CHO-mGluR4 calcium flux, Fluo-4 fluorescence, glutamate EC80; stronger effect = lower value. fluorescence response (max-min) at 10 µM. shares compounds with M1 antag. hit rate 0.9% among 1,700;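 active means fluorescence response below the plate's average for near-maximal glutamate wells, less 3 SD of those wells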;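 further: raw unnormalized fluorescence span taken in the window right after glutamate addition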
Hits are given with their value; 0 = inactive; - = no result given. The list is not random: actives were taken first. Their share in the collection is about 7.9%.

SMILES	M1 agonist	Cav32 inh	Her2 expr inh	PLAP act	M1 antag	M1 antag conf	mGluR4 antag
O=C(COn1nnc2ccccc21)NCC1CCCCC1	0	0	0	0	-3	0	0
Cc1cccc(Nc2ccccc2C(=O)OCC(=O)N2CCOCC2)c1C	0	0	0	0	-4.2	0	0
COc1ccc(CCn2c(-c3ccco3)nc3oc4ccccc4c(=O)c3c2=O)cc1	0	-	0	-	0	-	-
Cc1ccc2[nH]c3c(N4CCCCCC4)ncnc3c2c1	0	-	0	0	-2.7	387	178
CN1[C@@H]2CC(OC(=O)[C@H](CO)c3ccccc3)C[C@H]1[C@@H]1O[C@@H]12 (some centres undefined)	-	0	0	-	-	-	0
CCOC(=O)CSc1nc2ccccc2c(=O)n1CC1COc2ccccc2O1 (centres undefined)	0	0	0	0	0	-	-
COc1ccc(NC(=O)c2cc([N+](=O)[O-])nn2Cc2ccccc2)c(C)c1	-	0	-	0	-	-	-
CCCCOc1ccc(CN2CCC(O)CC2)cc1	0	0	0	0	-2.2	0	0
CCOC(=O)N1CCN(C(=O)C2CCCN(Cc3nc(-c4ccc(Cl)cc4)oc3C)C2)CC1 (centres undefined)	0	-	0	0	-3.78	343	0
CCO[C@H]1OC(C(N)=O)=C[C@@H](C2CCCCC2)[C@@H]1CCCO	-	0	-	-	-	-	-
COc1ccc(NC(=O)CCC(=O)Nc2nnc(C(F)(F)F)s2)c(OC)c1	-	0	-	0	-	-	-
CC(Cc1cccs1)NC(=O)Nc1ccccc1 (centres undefined)	0	0	0	0	-3.18	0	0
Cc1cc(C)n(-c2ccc(C(=O)OCC(=O)N(CC(C)C)C3CCS(=O)(=O)C3)cc2)n1 (centres undefined)	0	0	0	0	-2.45	0	0
COc1cc(Br)cc(CN2CCN(C/C=C/c3ccccc3)CC2)c1O	0	0	0	0	-16	47.7	0
CCOc1ccc(-c2nc(-c3ccc(OC)c(OC)c3)no2)cc1OCC	0	0	0	0	0	-	-
COc1cccc(C2CC(C(F)(F)F)n3ncc(C(=O)O)c3N2)c1 (centres undefined)	0	0	0	0	0	-	-
O=C(c1ccc(CSCc2ccccc2F)o1)N1CCN(c2ccc(N3CCOCC3)nn2)CC1	0	0	0	0	-1.72	498	0
COC(=O)c1ccccc1OC(=O)c1ccc(Br)o1	0	0	0	0	-4.49	0	0
O=C1CC(c2ccc(Cl)c(Cl)c2)CC(O)=C1C=NCCN1CCNCC1 (centres undefined)	0	0	0	0	-13	173	0
COc1ccc2oc(=O)c(C(=O)N3CCN(c4ccccc4)CC3)cc2c1	0	0	0	0	0	-	-
O=C(c1ccc(Br)o1)N1CCN(c2ccc3nnc(-c4ccccc4)n3n2)CC1	0	3.64	0	0	-6.41	264	0
c1ccc2c(N3CCCCC3)nc(N3CCCC3)nc2c1	0	0	0	0	-2.6	493	0
CCN(CC)CCCNC(=O)c1cc2c(-c3ccc(Cl)cc3)nn(C)c2s1	0	0	0	0	-6.6	0	0
Cc1ccc2c(c1)N(C(=O)NC1CCCCC1)C(C)(C)CC2C (centres undefined)	-	0	-	0	-	-	-
COC(C[C@H](O)C[C@H](O)[C@H](C)OCc1ccccc1)OC	-	0	-	-	-	-	-
SMILES	M1 agonist	Cav32 inh	Her2 expr inh	PLAP act	M1 antag	M1 antag conf	mGluR4 antag
Cc1ccc(N2CCN(C(=O)CN3C(=O)c4ccccc4C3=O)CC2)cc1	-	0	-	0	-	-	-
CCN(CC)CCOC(=O)C12CC3CC(CC(C3)C1)C2	0	0	0	0	-16	173	0
COc1cc(NC(=O)c2cccs2)ccc1NC(=O)c1ccco1	0	0	0	0	-2.8	0	0
Cc1cc(C(=O)CSc2nnc(NCc3ccccc3)s2)c(C)n1C	0	0	0	0	-3.5	0	0
Cn1c(CCN2CCCCC2)nc2cc(NC(=O)NC3CCCCC3)ccc21	0	0	0	0	-4.72	263	0
Cc1sc2ncnc(SCC(=O)N3CCCC3=O)c2c1C	0	0	0	0	-4.3	0	0
CN(C(=S)NC1=CCS(=O)(=O)C1)C1CCCCC1	-	0	-	0	-	-	-
C=CCSc1nc(N)c(C(=O)Nc2ccccc2C)cc1C(N)=O	0	-	0	0	-3	0	0
O=C(NCc1ccco1)c1cc(-c2cccnc2)nc2ccccc12	0	0	0	0	0	-	-
Cc1cc(C)n(-c2nncn2/N=C/c2ccccc2F)n1	0	0	0	0	-3.33	0	0
CCSc1nc2c(c(=O)n1Cc1ccccc1)SC(C)C2 (centres undefined)	0	0	0	0	-3.7	373	0
O=C(COc1ccc(S(=O)(=O)N2CCOCC2)cc1)Nc1ccc2c(c1)OCCO2	0	0	0	0	0	-	-
COc1ccc(Cl)cc1C(=O)NCC(c1ccco1)N1CCCC1 (centres undefined)	0	0	0	0	-4.64	390	0
Cc1ccc(OCC(=O)Nc2ccc(N(C)C)cc2)cc1	0	0	0	0	0	-	-
COC(=O)C1=CNC=C(C(=O)OC)C1c1ccc(C(=O)OC)cc1	0	0	0	2	-3.21	398	0
O=C1NC2NC(=O)N(C(Cc3ccccc3)C(=O)O)C2N1 (centres undefined)	0	0	0	0	0	-	-
CCN(CC)CCCN(C(=O)c1cccs1)c1nc(-c2ccc(OC)cc2)cs1	0	0	0	0	-5.35	321	0
Cc1cccn2c(=O)c3cc(C(=O)NCc4ccccc4)c(=N)n(CCCN4CCOCC4)c3nc12	0	-	0	-	-3.28	337	0
O=C(CC(c1ccccc1)c1cc(Cl)ccc1O)N1CCOCC1 (centres undefined)	0	0	0	0	-2.6	0	0
CCCCC(c1nnnn1Cc1ccco1)N1CCN(c2nc3ccccc3s2)CC1 (centres undefined)	0	0	0	0	-3.31	0	0
CC1CCCN(CCCNC(=O)c2coc3nc4ccccc4nc23)C1 (centres undefined)	0	0	0	0	-1.81	365	0
CCc1c(C(=O)NC2CCCC2)csc1C	0	0	0	0	-2.2	0	0
COc1ccccc1NC(=O)CN1CCC(n2nnc3cc(F)ccc32)CC1	0	0	0	0	0	-	-
O=C(CN1CCN(Cc2ccc(F)cc2Cl)C1=O)NCCc1ccc(Cl)cc1	-	0	-	0	-	-	-
O=C(OCC1CCCN2CCCCC12)c1ccc2c(c1)OCO2 (centres undefined)	0	0	0	0	-4.8	0	0
SMILES	M1 agonist	Cav32 inh	Her2 expr inh	PLAP act	M1 antag	M1 antag conf	mGluR4 antag
CCC(=Nc1ccc(Cc2ccncc2)cc1)c1c(O)n(C)c(=O)n(C)c1=O	0	0	0	0	-2.87	548	0
COc1ccc(OC)c(NC(=S)N2CCN(C/C=C/c3ccccc3)CC2)c1	-	0	-	0	-	-	-
CN1/C(=C\C(=O)C(F)F)C(C)(C)c2ccccc21	0	0	0	0	0	-	-
c1ccc(-c2nnc(N3CCN(c4ccccn4)CC3)c3ccccc23)cc1	0	-5.6	0	0	-4.83	358	171
COc1ccccc1CN1CCCC(C(=O)N(C)Cc2ccccc2)C1 (centres undefined)	0	0	0	0	-3.76	513	0
COC(=O)c1ccc(NC(=O)CSc2nccn2CCc2ccccc2)cc1	-	0	-	0	-	-	-
